Dicer processing: blocks human Dicer maturation of pre-miR-21 | Q9UPY3 | cat-ELCCA pre-miR-21 Dicer processing, chemiluminescence; hits give high values | z-score at 25 µM | 47,000 tested, 6% active | AID 1347074; in the data active = z-score above about 3, passing the limit was not always enough;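 also: plate controls were vehicle for no effect and no enzyme for full effect; higher signal means more uncleaved substrate so more Dicer inhibition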
* hit, by the source's call. Shown is part of a subset that was picked to be rich in hits.

SMILES | Dicer processing
CCOc1cc(C2Nc3c(C)cc(C)cc3-c3cc(C)nn32)ccc1O (centres undefined) | 0.34
COC(=O)c1ccsc1NC(=O)c1cccs1 | -0.03
CC1=C(C(=O)OCC2CCCO2)C(c2cccc(O)c2)C2=C(CC(C)(C)CC2=O)N1 (centres undefined) | 3.1*
O=[N+]([O-])c1cccnc1Sc1cc(Cl)ccc1Cl | -0.4
Cc1ccc(S(=O)(=O)CCSC2=CC(=O)CC(C)(C)S2)cc1 | -3.16
Cc1cc(Br)ccc1NCc1ccc2c(c1)OCO2 | 9.18
COc1ccc(N2CCN(C(=O)c3cc4n(n3)C(C(F)(F)F)CC(c3ccco3)N4)CC2)cc1 (centres undefined) | 0.83
COC(=O)/C=C1\SC(=Nc2cccc(C(F)(F)F)c2)N(c2cccc(C(F)(F)F)c2)C1=O | -2.51
Cc1nc(-c2cc(-c3ccccc3)c(C(F)(F)F)s2)sc1C(=O)O | 0.1
Nc1nonc1-c1nc2ccccc2n1CC(=O)N1CCN(c2ccc(F)cc2)CC1 | 3.44*
COCc1cc(C)nc(N2CCN(Cc3ccccc3)CC2)c1C#N | 0.42
CCOC(=O)CSc1nc2sc3c(c2c(=O)n1-c1ccc(OC)cc1)CCC3 | 1.12
CS/C(=N\S(=O)(=O)c1ccccc1)N1CCCC1 | 2.14
O=C(NNc1cc(C(F)(F)F)nc2ccccc12)Nc1ccc(Cl)cc1 | -0.25
CNS(=O)(=O)c1ccc2c(c1)Cc1cc(S(=O)(=O)NC)ccc1-2 | 0.52
C=CCOc1ccc(C2c3c(oc4ccccc4c3=O)C(=O)N2c2nncs2)cc1OC (centres undefined) | 0.48
Cc1ccc(S(=O)(=O)NC2=NCN(CCCN3CCOCC3)CN2)cc1 | 0.43
O=c1oc(-c2cccc(Cl)c2)nc2ccccc12 | 0.1
C=CCN1C(=O)C2(/C(=C(/O)c3ccc(C)c(F)c3)C(=O)C(=O)N2CCN(C)C)c2ccccc21 (centres undefined) | 0.78
COc1ccc(OC)c(NS(=O)(=O)c2ccc(Cl)cc2)c1 | 1.24
Cn1cc(Cl)c(C2NN=C(SCC(=O)Nc3cccc(Cl)c3)S2)n1 (centres undefined) | -0.03
CCOC(=O)C1=CS/C(=C2/C(=S)C(C)(C)Nc3c(OCC)cccc32)S1 | 3.67*
Cc1c(C)c(C)c(CSC2=NCCC2)c(C)c1C | -0.75
COc1ccc(Cl)cc1NC(=O)C(=O)NCC1CCCO1 (centres undefined) | -0.43
CCCOC(NC(=O)CC)(C(F)(F)F)C(F)(F)F | -2.04
SMILES | Dicer processing
CC(C)CNC(=O)C1CC(c2ccccc2)=NO1 (centres undefined) | 3.61*
CN(C)CCCNCCCNC(=O)c1ccccn1 | 0.14
O=C(NCc1ccc2c(c1)OCO2)C1CC(c2cccc(Br)c2)=NO1 (centres undefined) | -0.75
CCc1ccc(C2C(C#N)=C(C)NC3=C2C(=O)CCC3)cc1 (centres undefined) | 0.32
Nc1nc(N)nc(Cc2ccccc2)n1 | 1.75
COc1ccc(N2C(=O)C3C4C=CC(CC4)C3C2=O)cc1 (centres undefined) | 1.01
CCOc1cc(C2C(C(=O)OC(C)C)=C(C)NC3=C2C(=O)CC(c2ccccc2)C3)ccc1O (centres undefined) | 10.6*
CCn1c2ccccc2c2cc(C3C(C(=O)OCCOC)=C(C)NC4=C3C(=O)CCC4)ccc21 (centres undefined) | 3.6*
Clc1ccc2nc(NC3=NCN(Cc4ccccc4)CN3)oc2c1 | 1.2
COc1ccc(NC(=O)N2CCC(C(=O)O)CC2)cc1OC1CCCC1 | -0.32
CCC(=O)Nc1cc(C(F)(F)F)cnc1OC | 0.7
CSc1sc(-c2ccn(S(=O)(=O)c3ccc(Cl)c(Cl)c3)n2)c2c1C(=O)CC(C)(C)C2 | 12.9
O=C(Nc1ccc2[nH]ncc2c1)C1CCC1 | -0.03
CC1=C(C(=O)OC(C)(C)C)C(c2ccc3ccccc3c2)NC(=O)N1C (centres undefined) | 0.46
O=C(CC1(O)C(=O)N(CCc2ccccc2)c2ccc(Cl)cc21)c1cccs1 (centres undefined) | 4.2*
OC[C@H]1O[C@@H](Oc2ccccc2)[C@H](O)[C@@H](O)[C@@H]1O | 1.69
Nc1nnc(-c2cccc(Cl)c2Cl)c(N)n1 | 0.4
CCCCSc1nnc2[nH]c(=O)cc(N)n12 | 2.47
CC(=O)NC1=NN(C(C)=O)C(c2cccc3ccccc23)N1C(C)=O (centres undefined) | -0.51
COc1ccc(OC2C(=O)N(CCc3ccc(Cl)cc3)C2c2ccc3c(c2)OCO3)cc1 (centres undefined) | 4.9*
CCOc1nc(-c2ccccc2)ccc1-c1noc(-c2ccco2)n1 | -0.07
Fc1ccc2[nH]c(CN3CCN(c4ccccn4)CC3)cc2c1 | 0.68
Cc1ccc2nc(-c3ccc(C)c(NC(=O)c4ccc([N+](=O)[O-])o4)c3)oc2c1 | 4.11*
c1ccc(-c2cc3ccccn3c2)cc1 | 0.48
CC(C)(C)C1CCc2oc3ccc(NS(=O)(=O)c4ccc(C(=O)O)cc4)cc3c2C1 (centres undefined) | 4.15*
SMILES | Dicer processing
Cc1ccc(O)c(C2=Nc3ccccc3N=C(c3ccco3)C2)c1 | 3.99*
Cc1nc(-c2cccc(NS(=O)(=O)c3ccc4ccccc4c3)c2)cs1 | 4.53*
COC(=O)CSc1nnnn1-c1ccc(C(=O)OC)cc1 | 2.66
COc1ccc(C2/C(=C(\O)c3ccc(C)cc3)C(=O)C(=O)N2CCCN(C)C)cc1 (centres undefined) | 2.48
OCCNc1ncnc2sc3c(c12)CCCC3 | -0.37
Cc1cccc(C)c1NC(=S)NNC(=O)NNC(=S)Nc1c(C)cccc1C | 1.24
Nc1ccn(C2O[C@H](CO)[C@@H](O)C2(F)F)c(=O)n1 (some centres undefined) | -1.34
O=C1C2CC=C(Cl)CC2C(=O)N1Cc1ccccc1 (centres undefined) | -0.2
CCN(CC)CCSc1nc2cc(C)c(C)cc2[nH]1 | 0.2
O=C(NNC(=O)c1nc(-c2ccc(OC(F)(F)F)cc2)no1)c1ccc(C(F)(F)F)cc1 | 0.52
CCOC(=O)C1=C(C)NC2=C(C(=O)CC(c3ccc(OC)cc3)C2)C1c1ccc(O)c(OC)c1 (centres undefined) | -0.1
Cc1c(C)c(C)c(S(=O)(=O)Nc2ccccc2N)c(C)c1C | 13.1*
COCCN1C(=O)C(=O)/C(=C(\O)c2ccc(C)cc2)C12C(=O)N(C)c1ccccc12 (centres undefined) | -0.78
CC(O)=c1c(=O)c2cccc3cccc(c1=O)c32 | -0.13
Clc1ccc(CSC2=NNC(c3ccccn3)S2)cc1 (centres undefined) | 1.13
CCOC(=O)c1c(C)n(C)c2cc(-c3ccc(C)cc3)c(O)cc12 | 1.98
CC(C)(C)C1CCc2c(sc(NC(=O)c3cccc(Br)c3)c2C(N)=O)C1 (centres undefined) | -0.53
Cc1cc(-c2nnc(SCC(=O)c3ccc4c(c3)OCCO4)o2)no1 | -1.3
CSc1sc(C(=O)O)c(N)c1S(=O)(=O)C(C)C | -1.32
COc1ccc(C2C(C(=O)OCc3ccccc3)=C(C)NC3=C2C(=O)CC(C)(C)C3)cc1OC (centres undefined) | 0.22
Cc1ccc(C2c3c(oc4ccccc4c3=O)C(=O)N2c2ccccn2)cc1 (centres undefined) | 0.91
CC1(C)CC(=O)C2=C(C1)NC1=C(C(=O)CC(C)(C)C1)C2c1ccccc1 | -0.35
CNC(=O)NCc1ccc(-c2csnn2)cc1 | 0.06
Cc1ccccc1-c1nc(NC(=O)CSc2nnc3ccccn23)ns1 | 3.51*
COc1cccc(NC(=O)NCCN2CCN=C2C)c1 | -0.02
O=C(Nc1ccc(OC(F)(F)F)cc1)N1CCN(c2ccc([N+](=O)[O-])cn2)CC1 | -0.92
CN(C)c1ccc(/C=C/c2noc(-c3ccccc3O)n2)cc1 | 5.85*
c1ccc(-n2ncc3c(N4CCOCC4)ncnc32)cc1 | -1.61
